From PubChem BioAssay AID1159580 (chemical genetic matrix, 2015)
Several values for one entry are separate records, joined by “and”; a condition that tells them apart may be missing. Equal entries are not always repeated. About 2,000 (36%) of roughly 5,500 compounds were called active. Inconclusive results (about 18%) are left out. No stated cut-off is given here; in the data, active means normalized growth mostly below about 0.91 (no sharp cut-off); inconclusive means no clear call, values can overlap the other calls; inactive means mostly above about 0.92. The list shows a part of the results.

Assay: chemical genetic growth profiling, strain panel (AID 1159580);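 further: tested at 20 µM; growth read once vehicle control cultures reached saturation at 30 °C; 1 = growth at the plate median or of vehicle wells; lower values mean less growth of the strain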
Conditions: S. cerevisiae deletion strains, growth OD

Measured: normalized growth

CC(C)CCCC(C)C1CCC2C3CC[C@H]4CCCC[C@]4(C)C3CC[C@]12C (some centres not stated)
inactive: locus YAL013W, strain DEP1, hits give low values 1.09 | locus YAL021C, strain ccr4, hits give low values 1 | locus YAL026C, strain drs2, hits give low values 1.02 | locus YAL030W, strain snc1, hits give low values 1.02 | locus YBL061C, strain skt5, hits give low values 1.02 | locus YBR009C, strain hhf1, hits give low values 1.03 | locus YBR021W, strain FUR4, hits give low values 1.04 | locus YBR023C, strain chs3, hits give low values 1.02 | locus YBR171W, strain sec66, hits give low values 1.02 | locus YBR229C, strain ROT2, hits give low values 0.963 | locus YBR231C, strain swc5, hits give low values 1.03 | locus YBR279W, strain paf1, hits give low values 1.02 | locus YCL011C, strain gbp2, hits give low values 1.02 | locus YCL016C, strain dcc1, hits give low values 1.02 | locus YCL029C, strain bik1, hits give low values 0.985 | locus YCL061C, strain MRC1, hits give low values 1.02 | locus YCL069W, strain vba3, hits give low values 1.01 | locus YCR088W, strain abp1, hits give low values 1.01 | locus YDL005C, strain med2, hits give low values 1.02 | locus YDL035C, strain GPR1, hits give low values 0.971 | locus YDL040C, strain nat1, hits give low values 1.01 | locus YDL074C, strain BRE1, hits give low values 0.959 | locus YDL101C, strain DUN1, hits give low values 0.952 | locus YDL134C, strain PPH21, hits give low values 0.985 | locus YDL185W, strain tfp1, hits give low values 0.966 | locus YDL192W, strain arf1, hits give low values 0.983 | locus YDR001C, strain nth1, hits give low values 1.01 | locus YDR069C, strain doa4, hits give low values 1.05 | locus YDR101C, strain arx1, hits give low values 0.99 | locus YDR137W, strain rgp1, hits give low values 1 | locus YDR150W, strain NUM1, hits give low values 0.965 | locus YDR159W, strain sac3, hits give low values 1.04 | locus YDR162C, strain NBP2, hits give low values 0.964 | locus YDR195W, strain ref2 1.03 | locus YDR297W, strain sur2, hits give low values 1.02 | locus YDR318W, strain mcm21, hits give low values 1 | locus YDR334W, strain swr1, hits give low values 1.01 | locus YDR335W, strain msn5, hits give low values 1.02 | locus YDR388W, hits give low values 0.987 | locus YDR392W, strain spt3, hits give low values 0.98 | locus YDR502C, strain sam2, hits give low values 0.978 | locus YEL003W, strain gim4, hits give low values 1.03 | locus YEL037C, strain rad23, hits give low values 1.01 | locus YEL061C, strain CIN8 (second series), hits give low values 1.01 | locus YEL061C, strain CIN8, hits give low values 0.994 | locus YER015W, strain faa2, hits give low values 1.02 | locus YER016W, strain bim1, hits give low values 1.02 | locus YER110C, hits give low values 0.988 | locus YER111C, strain swi4, hits give low values 1.03 | locus YER155C, strain BEM2 (second series), hits give low values 1.04 | locus YER155C, strain BEM2, hits give low values 0.998 | locus YER167W, strain BCK2, hits give low values 1.01 | locus YFR010W, strain ubp6, hits give low values 1.02 | locus YGL078C, strain dbp3, hits give low values 0.994 | locus YGL086W, strain mad1, hits give low values 1.01 | locus YGL167C, strain pmr1, hits give low values 1.01 | locus YGL173C, strain kem1, hits give low values 1.02 | locus YGL227W, strain vid30, hits give low values 1.03 | locus YGL240W, strain doc1, hits give low values 1.05 | locus YGL248W, strain PDE1, hits give low values 0.984 | locus YGL253W, strain hxk2, hits give low values 1 | locus YGR078C, strain PAC10, hits give low values 0.967 | locus YGR135W, strain pre9, hits give low values 0.965 | locus YGR229C, strain SMI1, hits give low values 0.979 | locus YGR252W, strain gcn5, hits give low values 1 | locus YHR013C, strain ard1, hits give low values 1.05 | locus YHR027C, strain rpn1, hits give low values 1.01 | locus YHR030C, strain SLT2, hits give low values 0.997 and 0.984 | locus YHR079C, strain IRE1 (second series), hits give low values 1 | locus YHR079C, strain IRE1, hits give low values 1 | locus YHR094C, strain hxt1, hits give low values 0.988 | locus YHR129C, strain ARP1, hits give low values 0.993 | locus YHR142W, strain chs7, hits give low values 0.982 | locus YHR200W, strain rpn10, hits give low values 0.978 | locus YIL066C, strain RNR3, hits give low values 0.974 | locus YIL073C, strain SPO22, hits give low values 1.08 | locus YIL125W, strain kgd1, hits give low values 0.991 | locus YIR030C, strain dcg1, hits give low values 0.987 | locus YJL092W, strain hpr5, hits give low values 1.01 | locus YJL095W, strain BCK1 (second series), hits give low values 1.01 | locus YJL095W, strain BCK1, hits give low values 0.976 and 0.988 | locus YJL115W, strain asf1, hits give low values 1.01 | locus YJL129C, strain trk1, hits give low values 1.01 | locus YJL134W, strain LCB3, hits give low values 0.991 | locus YJL154C, strain vps35, hits give low values 1 | locus YJL164C, strain tpk1, hits give low values 1.02 | locus YJL166W, strain qcr8, hits give low values 1.02 | locus YJL168C, strain set2, hits give low values 0.988 | locus YJL187C, strain SWE1 (second series), hits give low values 0.966 | locus YJL187C, strain SWE1, hits give low values 1.02 | locus YJR043C, strain POL32, hits give low values 1.05 | locus YJR066W, strain TOR1, hits give low values 0.931
